Results on 10 compounds are retold here after PubChem BioAssay (NCI).

About 79,000 compounds went through this panel and 15% of them were active in at least one assay; those are over-represented in the sample as a whole. Unmarked numbers belong to inactive results. Active and inactive are the calls of the source. Cut-off read from the data, not from the text of the source: active = growth inhibition above about 70%; inactive = the rest.

Assay [1] is described as follows: NCI Yeast Anticancer Drug Screen. Data for the rad50 strain (AID 155).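 Note: 0% = growth of vehicle-only cultures of the same strain.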 The settings on record: S. cerevisiae rad50 strain growth inhibition, hits give high values. An outline of the steps:
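A DNA repair-deficient yeast mutant serves as the test organism; compound-induced growth inhibition is calculated against vehicle-treated cells.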

Assay [2] can be described thus: NCI Yeast Anticancer Drug Screen. Data for the mec2-1 strain (AID 157). To be noted: S. cerevisiae mec2-1 strain, hits give high values. An outline of the steps: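 Mutant yeast (mec2-1) grown with compound; growth inhibition relative to vehicle control reported.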
Assay [3] can be described thus: NCI Yeast Anticancer Drug Screen. Data for the sgs1 mgt1 strain (AID 161).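 Note: 0% = growth of cultures given vehicle only.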 The settings on record: S. cerevisiae sgs1 mgt1 strain, hits give high values. An outline of the steps:
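Growth of a repair-deficient yeast mutant was monitored after compound treatment and expressed as inhibition relative to vehicle-treated cultures.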

A short description of assay [4]: NCI Yeast Anticancer Drug Screen. Data for the cln2 rad14 strain (AID 165).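 Note: 0% = growth equal to vehicle treated cultures.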 To be noted: S. cerevisiae cln2 rad14 strain, hits give high values. An outline of the steps: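 Readout is yeast growth inhibition versus vehicle-treated controls, using a strain with cln2 and rad14 alterations exposed to compound.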
Assay [5] is described as follows: NCI Yeast Anticancer Drug Screen. Data for the bub3 strain (AID 167). To be noted: S. cerevisiae bub3 mutant strain, hits give high values. An outline of the steps: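 Inhibition values come from growth of compound-treated mutant yeast normalised to vehicle-treated controls.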
A short description of assay [6]: NCI Yeast Anticancer Drug Screen. Data for the mlh1 rad18 strain (AID 175). To be noted: S. cerevisiae mlh1 rad18 strain growth inhibition, hits give high values. Put shortly:
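Genetically defined yeast (DNA repair-deficient) exposed to compounds; growth inhibition determined relative to vehicle.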

Setting [7] is: at 5.0 µM (retest, dose inferred, filed as 0.5).
Setting [8] is: at 50.0 µM (retest, dose inferred, filed as 5.0).

In the case of `ClCc1ccc2ccc3ccc(CCl)nc3c2n1`, the growth inhibition in assay [1] (setting [7]) was 31%; in assay [1] (setting [8]), 81% (active); in assay [1] (at 50.0 µM), 47.1%; in assay [2] (setting [7]), 67%; in assay [2] (setting [8]), 93% (active); in assay [2] (at 50.0 µM), 43%. Besides, the growth inhibition in assay [3] (setting [7]) is 65%; in assay [3] (setting [8]), 93% (active); in assay [3] (at 50.0 µM) it was 70.2% (active); in assay [4] (setting [7]), 29%; in assay [4] (setting [8]), 81% (active); in assay [4] (at 50.0 µM), 27.8%. Besides, the growth inhibition in assay [5] (setting [7]) was -7%; in assay [5] (setting [8]), 95% (active); in assay [5] (at 50.0 µM), 59%; in assay [6] (setting [7]), 72% (active); in assay [6] (setting [8]) it was 94% (active); in assay [6] (at 50.0 µM), 62%.
As for `NC(=S)Nc1c(Br)cc(Br)cc1Br`, the growth inhibition in assay [1] (setting [7]) was -1%; in assay [1] (setting [8]) it was 91% (active); in assay [1] (at 50.0 µM), 62.5%; in assay [2] (setting [7]) it was 1%; in assay [2] (setting [8]), 90% (active); in assay [2] (at 50.0 µM), 33.5%. For the same compound, the growth inhibition is -1% in assay [3] (setting [7]); 84% (active) in assay [3] (setting [8]); 34.8% in assay [3] (at 50.0 µM); 3% in assay [4] (setting [7]); 88% (active) in assay [4] (setting [8]); 23.1% in assay [4] (at 50.0 µM). Further, the growth inhibition in assay [5] (setting [7]) was -6%; in assay [5] (setting [8]), 80% (active); in assay [5] (at 50.0 µM), 74% (active); in assay [6] (setting [7]) it was 2%; in assay [6] (setting [8]), 88% (active); in assay [6] (at 50.0 µM), 47%.
For the compound `CC(=O)c1c(O)c2ccc(Cl)cc2[nH]c1=O`, the growth inhibition in assay [1] (setting [7]) is 73% (active); in assay [1] (setting [8]) it was 90% (active); in assay [1] (at 50.0 µM) it was 79.2% (active); in assay [2] (setting [7]), 36%; in assay [2] (setting [8]) it was 87% (active); in assay [2] (at 50.0 µM), 14.7%. The growth inhibition in assay [3] (setting [7]) was 79% (active); in assay [3] (setting [8]) it was 95% (active); in assay [3] (at 50.0 µM), 83.2% (active); in assay [4] (setting [7]) it was 25%; in assay [4] (setting [8]), 59%; in assay [4] (at 50.0 µM), 31.5%. For the same compound, the growth inhibition is 71% (active) in assay [5] (setting [7]); 91% (active) in assay [5] (setting [8]); 38.2% in assay [5] (at 50.0 µM); 72% (active) in assay [6] (setting [7]); 94% (active) in assay [6] (setting [8]); 66.7% in assay [6] (at 50.0 µM).
As for `CCNc1cc(N)[n+](CC)c2n[nH]c(/N=C/c3cc(Cl)cc(Cl)c3O)c12`, the growth inhibition is 37% in assay [1] (setting [7]); 80% (active) in assay [1] (setting [8]); 88% (active) in assay [1] (at 50.0 µM); 26% in assay [2] (setting [7]); 77% (active) in assay [2] (setting [8]); 87.5% (active) in assay [2] (at 50.0 µM). In addition, the growth inhibition in assay [3] (setting [7]) is 41%; in assay [3] (setting [8]) it was 98% (active); in assay [3] (at 50.0 µM), 89.8% (active); in assay [4] (setting [7]), 63%; in assay [4] (setting [8]), 98% (active); in assay [4] (at 50.0 µM), 79.9% (active). Besides, the growth inhibition is 87% (active) in assay [5] (setting [7]); 97% (active) in assay [5] (setting [8]); 90.3% (active) in assay [5] (at 50.0 µM); 37% in assay [6] (setting [7]); 78% (active) in assay [6] (setting [8]); 88.2% (active) in assay [6] (at 50.0 µM).
With `CCc1nc(N)nc(N)c1-c1ccc(N2CCCCC2)c([N+](=O)[O-])c1`, the growth inhibition is 3% in assay [1] (setting [7]); 8% in assay [1] (setting [8]); 31.3% in assay [1] (at 50.0 µM); 6% in assay [2] (setting [7]); 4% in assay [2] (setting [8]); 56.8% in assay [2] (at 50.0 µM). The growth inhibition in assay [3] (setting [7]) is 1%; in assay [3] (setting [8]) it was 3%; in assay [3] (at 50.0 µM), 13.3%; in assay [4] (setting [7]) it was -6%; in assay [4] (setting [8]) it was 6%; in assay [4] (at 50.0 µM), 72.2% (active). The growth inhibition was -1% in assay [5] (setting [7]); -2% in assay [5] (setting [8]); 91.7% (active) in assay [5] (at 50.0 µM); -1% in assay [6] (setting [7]); 0% in assay [6] (setting [8]); 51% in assay [6] (at 50.0 µM).
Regarding `O=C(OCCN=c1c2ccccc2ccc2ccccc12)c1ccccc1`, the growth inhibition in assay [1] (setting [7]) is 0%; in assay [1] (setting [8]) it was 97% (active); in assay [1] (at 50.0 µM) it was 42%; in assay [2] (setting [7]), -14%; in assay [2] (setting [8]), 94% (active); in assay [2] (at 50.0 µM), 31.4%. In addition, the growth inhibition in assay [3] (setting [7]) was -43%; in assay [3] (setting [8]) it was 83% (active); in assay [3] (at 50.0 µM), 65.3%; in assay [4] (setting [7]), 22%; in assay [4] (setting [8]), 36%; in assay [4] (at 50.0 µM), 29.8%. Besides, the growth inhibition in assay [5] (setting [7]) is 2%; in assay [5] (setting [8]) it was 98% (active); in assay [5] (at 50.0 µM), 71% (active); in assay [6] (setting [7]) it was -19%; in assay [6] (setting [8]) it was 98% (active); in assay [6] (at 50.0 µM), 15.7%.
Regarding `COC(=O)c1c2c(cc3c1CC1(Cc4cc5c(c(C)c4C1)CCC5)C3)CCC2` (stereo not given), the growth inhibition in assay [1] (setting [7]) is 15%; in assay [1] (setting [8]), 12%; in assay [1] (at 50.0 µM) it was -32.5%; in assay [2] (setting [7]), 6%; in assay [2] (setting [8]) it was 5%; in assay [2] (at 50.0 µM), -46.4%. Further, the growth inhibition was 9% in assay [3] (setting [7]); 12% in assay [3] (setting [8]); -31.9% in assay [3] (at 50.0 µM); -4% in assay [4] (setting [7]); 13% in assay [4] (setting [8]); -11.1% in assay [4] (at 50.0 µM). Further, the growth inhibition in assay [5] (setting [7]) is 14%; in assay [5] (setting [8]), 10%; in assay [5] (at 50.0 µM), -13.1%; in assay [6] (setting [7]), 12%; in assay [6] (setting [8]), 11%; in assay [6] (at 50.0 µM) it was -22.9%.
As to `Cc1ccc(Nc2nc3c(s2)C(=O)c2ccccc2C3=O)c(C)c1`, the growth inhibition was 28% in assay [1] (setting [7]); 99% (active) in assay [1] (setting [8]); 98.7% (active) in assay [1] (at 50.0 µM); 33% in assay [2] (setting [7]); 99% (active) in assay [2] (setting [8]); 99.5% (active) in assay [2] (at 50.0 µM). Besides, the growth inhibition in assay [3] (setting [7]) was 18%; in assay [3] (setting [8]) it was 99% (active); in assay [3] (at 50.0 µM) it was 99.2% (active); in assay [4] (setting [7]), 7%; in assay [4] (setting [8]), 98% (active); in assay [4] (at 50.0 µM) it was 98.9% (active). Besides, the growth inhibition in assay [5] (setting [7]) is 50%; in assay [5] (setting [8]) it was 99% (active); in assay [5] (at 50.0 µM), 99.5% (active); in assay [6] (setting [7]) it was 30%; in assay [6] (setting [8]), 98% (active); in assay [6] (at 50.0 µM), 97.8% (active).
`O=C1CSC(=S)N1c1ccc(I)cc1`: the growth inhibition in assay [1] (setting [7]) was 1%; in assay [1] (setting [8]), 34%; in assay [1] (at 50.0 µM), 99% (active); in assay [2] (setting [7]) it was -2%; in assay [2] (setting [8]), 11%; in assay [2] (at 50.0 µM) it was 99% (active). The growth inhibition is 2% in assay [3] (setting [7]); 59% in assay [3] (setting [8]); 99.2% (active) in assay [3] (at 50.0 µM); -2% in assay [4] (setting [7]); -8% in assay [4] (setting [8]); 83.8% (active) in assay [4] (at 50.0 µM). The growth inhibition was -6% in assay [5] (setting [7]); 26% in assay [5] (setting [8]); 99% (active) in assay [5] (at 50.0 µM); 0% in assay [6] (setting [7]); 75% (active) in assay [6] (setting [8]); 98.7% (active) in assay [6] (at 50.0 µM).
Consider `c1ccc(Oc2ccc(Nc3c4ccccc4nc4ccccc34)cc2)cc1`, for which the growth inhibition is 85% (active) in assay [1] (setting [7]); 57% in assay [1] (setting [8]); 45.9% in assay [1] (at 50.0 µM); 4% in assay [2] (setting [7]); 70% (active) in assay [2] (setting [8]); 30% in assay [2] (at 50.0 µM). Also, the growth inhibition was 17% in assay [3] (setting [7]); 84% (active) in assay [3] (setting [8]); 76.2% (active) in assay [3] (at 50.0 µM); 3% in assay [4] (setting [7]); 62% in assay [4] (setting [8]); 31.9% in assay [4] (at 50.0 µM). Also, the growth inhibition is -4% in assay [5] (setting [7]); 81% (active) in assay [5] (setting [8]); 28.6% in assay [5] (at 50.0 µM); 13% in assay [6] (setting [7]); 91% (active) in assay [6] (setting [8]); 27.1% in assay [6] (at 50.0 µM).
